This passage reports morphology score and SARS-CoV-2 infection rate results from the supplement of paper PMC13380429.

Experiment [1] has as its system Vero E6 infected with SARS-CoV-2. In words: morphology score (similarity to uninfected cells); higher = more like uninfected cells. The conditions noted are these: 24 h.
The test system is the same in experiment [2]. In words: SARS-CoV-2 infection rate relative to infected DMSO; higher = more infection, active = 60 or less. The note with it: 24 h.

Each structure is given as a SMILES string.

`CCCCOc1cc(C(=O)OCCN(CC)CC)ccc1N` [oxybuprocaine] (10 µM) displayed a morphology score in experiment [1] of 0.0894. The SARS-CoV-2 infection rate in experiment [2] is 114% (inactive).
For `O=C1CN2Cc3c(ccc(Cl)c3Cl)N=C2N1` [anagrelide] (10 µM), in experiment [1], the morphology score is 0.142. For the same compound, the SARS-CoV-2 infection rate in experiment [2] is 112% (inactive).
The corresponding values for `CN1C(C(=O)Nc2ccccn2)=C(O)c2sccc2S1(=O)=O` [tenoxicam] (10 µM) are -0.0614 and 108% (inactive).
For `CC(C)n1cnc2c(C(=O)N[C@H]3CN4CCC3CC4)cc(Cl)cc21` (10 µM), the morphology score in experiment [1] was determined as 0.38. In addition, the SARS-CoV-2 infection rate in experiment [2] was 85% (inactive).
The corresponding values for `O=C(Nc1nc2cccc(-c3ccc(CN4CCS(=O)(=O)CC4)cc3)n2n1)C1CC1` [filgotinib] (10 µM) are 0.154 and 97% (inactive).
On the same counts, the results for `NC(=O)CN1CC(c2ccccc2)CC1=O` (stereo not drawn) [phenylpiracetam] (10 µM) are 0.175 and 94% (inactive).
`Cc1ccc(Cl)cc1N(CC(=O)Nc1c(F)cccc1F)S(C)(=O)=O` (10 µM): the morphology score in experiment [1] was 0.0341. For the same compound, the SARS-CoV-2 infection rate in experiment [2] is 113% (inactive).
The corresponding values for `COc1ccc(C2C(=O)c3ccccc3C2=O)cc1` [anisindione] (10 µM) are -0.177 and 114% (inactive).
On the same counts, the results for `CCN1CCN(c2cc(-c3ccc(F)cc3)c3c(n2)CCCCCC3)CC1` [blonanserin] (10 µM) are 0.248 and 107% (inactive).
On the same counts, the results for `Cc1cnc(NC(=O)Nc2cc(Br)c(C)cc2OC[C@@H]2CNCCO2)cn1` (0.833333 µM) are 0.0474 and 111% (inactive).
As to `c1cc(CN2CCCCC2)cc(OCCCNc2nc3ccccc3s2)c1` [zolantidine] (10 µM), the morphology score in experiment [1] is 0.67. In addition, in experiment [2], the SARS-CoV-2 infection rate is 44% (active).
On to `CC1(CN2CCC(n3c(=O)[nH]c4ccccc43)CC2)OCc2ccccc2-n2cccc21` (stereo not drawn) [zaldaride] (10 µM), for which the morphology score in experiment [1] is -0.152. In addition, the SARS-CoV-2 infection rate in experiment [2] is 112% (inactive).
`CCN(CC)Cc1nccn1-c1ccc([N+](=O)[O-])cc1C(=O)c1ccccc1Cl` [nizofenone] (10 µM) gave a morphology score in experiment [1] of 0.148. The SARS-CoV-2 infection rate in experiment [2] is 98% (inactive).
On the same counts, the results for `O=C(O)CNC(=O)C(CS)Cc1ccccc1` (stereo not drawn) [thiorphan] (10 µM) are 0.106 and 98.5% (inactive).
On the same counts, the results for `CCn1cc(C(=O)O)c(=O)c2cnc(N3CCCC3)nc21` [piromidic-acid] (10 µM) are 0.0342 and 99.5% (inactive).
The corresponding values for `C[C@]12C/C(=C/O)C(=O)C[C@@H]1CC[C@@H]1[C@@H]2CC[C@@]2(C)[C@H]1CC[C@]2(C)O` [Oxymetholone] (10 µM) are -0.162 and 120% (inactive).
Turning to `O=C(NCCCCN1CCN(c2cccc(Cl)c2Cl)CC1)c1ccc2c(c1)Cc1ccccc1-2` (10 µM), the morphology score in experiment [1] is -0.00329. Further, in experiment [2], the SARS-CoV-2 infection rate is 105% (inactive).
The corresponding values for `COC(=O)Nc1nc2cc(C(=O)c3cccs3)ccc2[nH]1` [nocodazole] (0.833333 µM) are 0.025 and 104% (inactive).
On the same counts, the results for `COc1ccc(C(=O)C2CCN(CC(=O)N(Cc3nc4c(c(=O)[nH]3)COCC4)CC3CC3)CC2)cc1` (10 µM) are 0.165 and 102% (inactive).
The corresponding values for `O=C(NO)c1ccc2[nH]c(=O)c(CCCc3ccccc3)nc2c1` (10 µM) are -0.0251 and 100% (inactive).
In experiment [1], `CCCCCCCCCCCCCCCC(=O)OC[C@@H](NC(=O)C(Cl)Cl)[C@H](O)c1ccc([N+](=O)[O-])cc1` [chloramphenicol-palmitate] (10 µM) registered a morphology score of 0.04. Also, the SARS-CoV-2 infection rate in experiment [2] was 106% (inactive).
The corresponding values for `Cc1c(-c2ccnn2C)cc(C(=O)NCc2ccc(S(C)(=O)=O)cn2)c(=O)n1-c1cccc(C(F)(F)F)c1` (10 µM) are 0.101 and 106% (inactive).
The corresponding values for `CC(C(=O)O)c1ccc2c(c1)[nH]c1ccc(Cl)cc12` (stereo not drawn) [carprofen] (10 µM) are -0.0165 and 108% (inactive).
The corresponding values for `CN(C)CC[C@@]1(c2ccc(Cl)cc2)Cc2ccccc2C(=O)O1` (racemic) (10 µM) are -0.1 and 106% (inactive).
In experiment [1], `O=C(O)C[C@H]1CC[C@H](c2ccc(-c3ccc(Nc4ccc(C(F)(F)F)nc4)cn3)cc2)CC1` (10 µM) had a morphology score of 0.27. Also, in experiment [2], the SARS-CoV-2 infection rate was 73.5% (inactive).
With `CO[C@@H](C)Cn1c(=O)n(C)c2cnc3ccc(-c4cncc(C(C)(C)O)c4)cc3c21` (10 µM), in experiment [1], the morphology score was -0.000833. Further, the SARS-CoV-2 infection rate in experiment [2] is 112% (inactive).
The corresponding values for `COc1ccccc1Oc1c(NS(=O)(=O)c2ccc(C(C)(C)C)cc2)nc(-c2ncccn2)nc1OCCO` [bosentan] (10 µM) are 0.0268 and 112% (inactive).
With `CCC(=O)N1CCOc2c(cc(-c3ccc(OC)c(OC)c3)cc2OC[C@H]2CCCN(C)C2)C1` (0.833333 µM), the morphology score in experiment [1] was -0.0814. In addition, the SARS-CoV-2 infection rate in experiment [2] is 98.5% (inactive).
On the same counts, the results for `COc1ccc(O)c(C(C)(C)C)c1.COc1ccc(O)cc1C(C)(C)C` [butylated-hydroxyanisole] (10 µM) are -0.127 and 116% (inactive).
The corresponding values for `O=C(NCc1ccccc1)c1csc(Nc2ccncn2)n1` [thiazovivin] (0.833333 µM) are 0.654 and 99% (inactive).
On the same counts, the results for `C[C@@H]1CC[C@H]2C(C)(C)[C@H]3C[C@@]12CC[C@@]3(C)O` [cedrol] (10 µM) are 0.0579 and 95.5% (inactive).
The compound `CC[C@H](CC[C@@H](C)[C@H]1CC[C@H]2[C@@H]3CC=C4C[C@@H](O[C@@H]5O[C@H](CO)[C@@H](O)[C@H](O)[C@H]5O)CC[C@]4(C)[C@H]3CC[C@]12C)C(C)C` [daucosterol] (10 µM) yielded a morphology score in experiment [1] of 0.0785. In addition, in experiment [2], the SARS-CoV-2 infection rate was 102% (inactive).
On the same counts, the results for `COc1ccn2ncc(-c3nc4[nH]nc(NC(=O)c5ccc(F)cc5)c4cc3F)c2c1` (10 µM) are 0.00883 and 111% (inactive).
`N#Cc1ccc(-c2csc(NN=C3CCCC3)n2)cc1` [remodelin] (10 µM) showed a morphology score in experiment [1] of 0.0343. The SARS-CoV-2 infection rate in experiment [2] is 100% (inactive).
The corresponding values for `CN(C)CCc1c[nH]c2ccc(CS(=O)(=O)N3CCCC3)cc12` [almotriptan] (10 µM) are 0.00995 and 110% (inactive).
On the same counts, the results for `CCCCCOC(=O)Nc1nc(=O)n([C@@H]2O[C@H](C)[C@@H](O)[C@H]2O)cc1F` [capecitabine] (10 µM) are -0.208 and 114% (inactive).
On the same counts, the results for `CCCn1c(=O)c2nc(C34CC5CC(CC3C5)C4)[nH]c2n(CCC)c1=O` (10 µM) are 0.134 and 94% (inactive).
`CNCC(O)c1ccc(OC(=O)C(C)(C)C)c(OC(=O)C(C)(C)C)c1` (stereo not drawn) [dipivefrine] (10 µM) had a morphology score in experiment [1] of 0.127. In addition, the SARS-CoV-2 infection rate in experiment [2] is 89.5% (inactive).
`O=C(NCC(=O)N1CC[C@H](N[C@H]2CC[C@@](O)(c3ccc(-c4ncccn4)cn3)CC2)C1)c1cccc(C(F)(F)F)c1` (10 µM) displayed a morphology score in experiment [1] of 0.0269. In experiment [2], the SARS-CoV-2 infection rate was 106% (inactive).
On the same counts, the results for `O=C(O)c1cc(C(=O)O)c(C(=O)N(Cc2cccc(Oc3ccccc3)c2)[C@H]2CCCc3ccccc32)cc1C(=O)O` (10 µM) are 0.189 and 95.5% (inactive).
On the same counts, the results for `Cc1cc(-c2cc(O)ccc2Cl)cc2nnc(Nc3ccc(OCCN4CCCC4)cc3)nc12` (0.833333 µM) are -0.04 and 103% (inactive).
Consider `CC(N)CCCC(C)(C)O` (stereo not drawn) [heptaminol] (10 µM), for which the morphology score in experiment [1] was -0.15. The SARS-CoV-2 infection rate in experiment [2] is 111% (inactive).
In experiment [1], `C#C[C@]1(OC(C)=O)CC[C@H]2[C@@H]3CCC4=CC(=NO)CC[C@@H]4[C@H]3CC[C@@]21CC` (mixture of isomers) [norgestimate] (10 µM) displayed a morphology score of 0.111. Further, the SARS-CoV-2 infection rate in experiment [2] is 108% (inactive).
On the same counts, the results for `CC(=O)OCC1=C(C(=O)O)N2C(=O)[C@@H](NC(=O)CCCC(N)C(=O)O)C2SC1` (stereo partly drawn) [cephalosporin-c-zn] (10 µM) are 0.00489 and 97% (inactive).
As for `CC(=O)O[C@H]1CC[C@@]2(C)C(=CC[C@@H]3[C@@H]2CC[C@]2(C)C(=O)CC[C@@H]32)C1` [prasterone-acetate] (10 µM), in experiment [1], the morphology score was -0.259. In experiment [2], the SARS-CoV-2 infection rate is 110% (inactive).
The corresponding values for `CC(=O)Nc1cccc(O)c1` [metacetamol] (10 µM) are 0.0448 and 97% (inactive).
Take `OCCN1C[C@H](O)[C@@H](O)[C@H](O)[C@H]1CO` [miglitol] (10 µM): the morphology score in experiment [1] is 0.11. For the same compound, the SARS-CoV-2 infection rate in experiment [2] is 106% (inactive).
In the case of `C[C@H](Nc1ncnc2[nH]cnc12)c1cc2ccc(F)cc2nc1-c1ccccn1` (10 µM), the morphology score in experiment [1] amounted to 0.0578. Besides, the SARS-CoV-2 infection rate in experiment [2] was 114% (inactive).
On the same counts, the results for `C[C@]1(O)C[C@@H](c2nc(-c3ccc4ccc(-c5ccccc5)nc4c3)c3c(N)nccn32)C1` [linsitinib] (10 µM) are 0.275 and 88.5% (inactive).
The corresponding values for `C[C@@H]1COC(Nc2ccc3ncnc(Nc4ccc(OCc5nccs5)c(Cl)c4)c3c2)=N1` (10 µM) are -0.156 and 97% (inactive).
The corresponding values for `CCC[N+]12[C@H](O)[C@@H](CC)[C@@H]3C[C@H]1[C@@H]1N(C)c4ccccc4[C@]14C[C@H]2[C@@H]3[C@H]4O` [neo-gilurytmal] (10 µM) are -0.0363 and 116% (inactive).
On to `Cc1c(C)c2c(c(C)c1O)CCC(C)(C)O2` (10 µM), for which, in experiment [1], the morphology score was -0.0795. Besides, in experiment [2], the SARS-CoV-2 infection rate is 116% (inactive).
The corresponding values for `COc1c(C)c2c(c(O)c1C/C=C(\C)CCC(=O)OCCN1CCOCC1)C(=O)OC2` [mycophenolate-mofetil] (10 µM) are -0.124 and 108% (inactive).
The corresponding values for `Cn1cc(-c2ccc3ncc(Cc4ccc5ncccc5c4)n3n2)cn1` (10 µM) are 0.442 and 83% (inactive).
On the same counts, the results for `CC(C)(O)c1ccn2c(-c3ccc(F)c(-c4ccc(F)cc4C#N)c3)cnc2c1F` (10 µM) are -0.0136 and 108% (inactive).
Regarding `CC(C(=O)O)c1ccc2c(c1)Cc1cccnc1O2` (stereo not drawn) [pranoprofen] (10 µM), the morphology score in experiment [1] was -0.152. Further, the SARS-CoV-2 infection rate in experiment [2] was 122% (inactive).
On the same counts, the results for `C=CC[C@@H]1/C=C(\C)C[C@H](C)C[C@H](OC)[C@H]2O[C@@](O)(C(=O)C(=O)N3CCCC[C@H]3C(=O)O[C@H](/C(C)=C/[C@@H]3CC[C@@H](O)[C@H](OC)C3)[C@H](C)[C@@H](O)CC1=O)[C@H](C)C[C@@H]2OC` [tacrolimus] (10 µM) are 0.199 and 93% (inactive).
The compound `CCCCN1CCCCC1C(=O)Nc1c(C)cccc1C` (stereo not drawn) [bupivacaine] (10 µM) displayed a morphology score in experiment [1] of 0.0282. The SARS-CoV-2 infection rate in experiment [2] is 110% (inactive).
In experiment [1], `O=C(N[C@H]1CN2CCC1CC2)c1cc2cccc(Cl)c2s1` (10 µM) registered a morphology score of 0.352. Also, the SARS-CoV-2 infection rate in experiment [2] is 86.5% (inactive).
